Compound activity as filed in PubChem BioAssay.
An excerpt weighted towards active compounds, which were near 8.7% of everything screened.
HP1b chromo inh – inhibitors of HP1-beta chromodomain binding to methylated histone tails; AlphaScreen HP1-beta / biotin-H3K9me3 peptide binding; Potency, µM (series often up to 114 µM), for inactives: at the top dose activity change, negative = inhibition, usual class: inhibitors; P83916; 0.56% of 390,000 active; further: nearly all actives have a fitted effect of over 70% in size
Target sequence (P83916 whole entry, looked up): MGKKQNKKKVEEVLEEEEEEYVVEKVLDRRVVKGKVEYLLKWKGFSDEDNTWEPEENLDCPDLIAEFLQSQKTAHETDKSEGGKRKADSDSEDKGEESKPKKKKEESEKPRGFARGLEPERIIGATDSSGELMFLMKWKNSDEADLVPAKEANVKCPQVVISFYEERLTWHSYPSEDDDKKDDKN
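Compound inhibition of the preformed complex between 50 nM HP1-beta and 50 nM biotinylated H3K9me3 peptide was read by AlphaScreen. Buffer was PBS pH 7.4 with 0.01% Tween-20. Incubations ran 30 min at room temperature, with 10 ug/mL donor/acceptor beads.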
BAZ2B inh – BAZ2B (human) inhibition | AlphaScreen BAZ2B-H3K14Ac peptide displacement | Potency, µM (series often up to 114 µM), without a hit: at the highest dose activity change, negative = inhibition, usual class: inhibitors | 4.4% of 360,000 active | AID 504333; further: on the % scale 0 is the no-effect control and ±100 the full control effect; nearly all actives have a fitted effect of over 60% in size
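Protein-peptide AlphaScreen: BAZ2B 50 nM, b-H3K14Ac 50 nM, 1x PBS pH 7.4 + 0.01% Tween-20. Preincubation 30 min RT; cpd 30 min RT (top 110 uM); beads 20 min RT, light-protected.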
Sfp PPTase inh – Sfp phosphopantetheinyl transferase inhibition; Q9F4F7; Biochemical Sfp PPTase activity, qHTS; Potency, µM, for inactives: largest response in the series, negative = inhibition, usual class: inhibitors; 3.5% of 310,000 active; AID 1490;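 further: the enzyme is Sfp with the accession as filed and its product quenches rhodamine fluorescence; 0% = enzyme reaction without inhibitor and -100% = no enzyme wells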
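Buffer: 50 mM Hepes-Na pH 7.6, 10 mM MgCl2, 0.01% Nonidet P-40, 0.01% BSA. Enzyme 15 nM, pre-exposed to compound 15 min; substrates then added and fluorescence change tracked over 30 min.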
JMJD2A Tudor inh – JMJD2A Tudor domain (human) inhibition; AlphaScreen JMJD2A-Tudor / H3K4me3 peptide binding; Potency, µM (titrated, usually from 114 µM), for inactives: top-dose activity change, negative = inhibition, actives largely listed as inhibitors; 4.4% of 390,000 active; AID 504339; further: on the % scale 0 is the no-effect control and ±100 the full control effect; nearly all actives have a fitted effect of over 50% in size
ALOX12 inh – inhibitors of human 12S-lipoxygenase ALOX12; P18054; purified 12hLO, xylenol orange hydroperoxide absorbance; Potency, µM (highest dose often 108 µM), for inactives: at the highest dose activity change, negative = inhibition, usual class: inhibitors; 1.1% of 580,000 active; AID 1671190; further: on the % scale 0 is the no-effect control and ±100 the full control effect
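Hydroperoxide product was detected by ferrous iron/xylenol orange as the 573 to 405 nm absorbance ratio. Arachidonic acid at 40 uM (final) was turned over for 30 min at room temperature by 150 nM human 12hLO, pH 7.0 Hepes buffer, after 15 min compound preincubation.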
G9a block – G9a (human) methyltransferase inhibition; Q96KQ7; G9a H3K9 monomethylation, AlphaScreen, 2 h; Potency, µM (top dose mostly 102 µM), for the others: at the top dose activity, negative = inhibition, actives largely listed as inhibitors; 8.8% of 350,000 active; further: on the % scale 0 is the no-effect control and ±100 the full control effect; nearly all actives have a fitted effect of over 75% in size
Target sequence (Q96KQ7 913-1193 limits assumed): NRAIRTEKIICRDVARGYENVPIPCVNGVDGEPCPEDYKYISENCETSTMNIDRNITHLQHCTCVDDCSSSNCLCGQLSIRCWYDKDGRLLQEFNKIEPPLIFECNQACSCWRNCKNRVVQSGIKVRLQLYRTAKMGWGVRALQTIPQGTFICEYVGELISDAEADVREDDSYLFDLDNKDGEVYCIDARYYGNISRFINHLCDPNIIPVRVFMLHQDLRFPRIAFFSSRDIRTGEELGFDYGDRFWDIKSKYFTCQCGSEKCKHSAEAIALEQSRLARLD
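Quantitative HTS format: methyltransferase activity on a biotin-tagged H3K9 peptide is measured by AlphaScreen, using a rabbit anti-monomethyl-H3K9 antibody with streptavidin donor and anti-IgG acceptor beads. Final levels are 20 nM enzyme, 500 nM peptide, 20 uM SAM; 2 h RT.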
Numbers without * were called inactive; ? = inconclusive; nt = no result shown; ! = not confirmed by another sample; [ ] = another dose, or the depositor's remark. The call rests on the fitted dose curve; in most records, active means well fitted curve in the direction sought with a large enough effect; inconclusive means small, poorly fitted or top-dose-only effect, or another doubt; inactive means no such curve, though single readings can be large; an effect the other way counts as inactive or inconclusive. Potency means the concentration at half of the fitted maximal effect.

SMILES | HP1b chromo inh | BAZ2B inh | Sfp PPTase inh | JMJD2A Tudor inh | ALOX12 inh | G9a block
Cc1ccc(OCc2nc(-c3cc(C)nc4ccccc34)no2)c(C)c1 | nt | nt | nt | nt | -4% | nt
COc1cccc(C(=O)N2CCC3(CC2)NC(=O)N(c2cccc(F)c2)N3)c1 | nt | nt | nt | nt | 2µM* | nt
c1ccc(Cn2c(NCc3ccncc3)nc3ccccc32)cc1 | 66% | -16% | -14% | -19% | 459% | -18%
Cc1cnc(C2CCN(S(=O)(=O)c3ccccc3)C2)n1C(C)C (stereo unspecified) | nt | nt | nt | nt | 2% | nt
Nc1nc(-c2ccccc2)c(-c2ccccc2)s1 | -31% | 2%[57.1 µM] | -15% | ? | ? | 40µM*
O=C(CNc1ccccc1)N/N=C/c1c(O)ccc2ccccc12 | 24% | -1% | 3% | -15% | ? | -13%
CC(C)C[C@H](N)CSSC[C@@H](N)CC(C)C | nt | nt | nt | nt | nt | 16µM*
Cc1ccc(C(C)C)c(OCCN2CCc3ccccc3C2)c1 | 49% | 16% | 2% | 2% | -11% | 8%[0.501 µM]
Nc1nc(Nc2cccc(F)c2)nc2ccccc12 | 16% | ? | -1% | -20%[57.1 µM] | ? | 56µM*
COc1ccc(C(C)=O)cc1COC(=O)CNC(=O)c1ccc(Cl)cc1 | 28% | -3% | 12% | -2% | -2% | 50µM*
CSc1ccc(NC(=O)NCCCN2CCC(Cc3ccccc3)CC2)cc1 | -10% | 40µM* | -8% | ? | ? | ?
CCCNC(=O)N(C1CCOCC1)C1CCN(C(=O)Cc2ccccc2Cl)CC1 | nt | nt | nt | nt | 54% | nt
CN(C)/C=C1\NC(=S)N(c2ccccc2)C1=O | -26% | -16% | 50µM* | 35µM* | ? | 7.9µM*
COC(=O)C1=C(O)/C(=C\c2ccc(O)c(OC)c2)N=C1C | -18% | -8% | -4% | -24% | ? | ?
CO/N=C(/C(=O)NC1C(=O)N2C(C(=O)O)=C(COC(N)=O)CSC12)c1ccco1 (stereo unspecified) | nt | nt | -27% | nt | nt | -3%[2.33 µM]
COc1ccc(C(=O)NC[C@H]2Cn3c(-c4ccc(Cl)cc4)cnc3CO2)cc1 | nt | nt | nt | nt | 50%[176 µM] | nt
O=C(NCc1ccc(Cl)cc1)c1ccc2c(c1)NC(=O)C(CS(=O)(=O)Cc1ccc(F)cc1Cl)N2 (stereo unspecified) | 18% | 10%[57.1 µM] | nt | ? | ? | 16µM*
O=C(NCCCN1CCN(c2ccc(F)cc2)CC1)Nc1ccccc1Cl | 6% | ? | nt | -20% | -19% | ?
COCC(=O)Nc1ccc(-c2c(-c3ccccc3OC)nn(-c3ccc(C)cc3)c2OC(C)=O)cc1 | nt | nt | nt | nt | -17% | nt
COC1CCC12CCN(C(=O)c1nccn1C)CC2 (stereo unspecified) | nt | nt | nt | nt | 40% | nt
Cn1c(=O)[nH]c(=O)c2c1nc(N1CCN(CC(N)=O)CC1)n2Cc1ccc(Cl)cc1Cl | nt | nt | nt | nt | 5% | nt
Cc1c(CC(=O)O)c(=O)oc2cc(OCc3ccccc3)ccc12 | nt | nt | nt | nt | -4% | nt
O=C(c1ccco1)N1CCC(Cc2nc(C3CCOCC3)no2)CC1 | nt | nt | nt | nt | 38% | nt
O=C(CC1(O)C(=O)Nc2ccccc21)c1cccc(-n2cccc2)c1 (stereo unspecified) | 0% | 50µM* | 4% | ? | 10% | ?
COc1ccc(OCc2nc(N)nc(Nc3ccc(C)cc3)n2)cc1 | 35% | -3% | 26% | -9% | 0% | 4%[59 µM]
SMILES | HP1b chromo inh | BAZ2B inh | Sfp PPTase inh | JMJD2A Tudor inh | ALOX12 inh | G9a block
Cc1ccc(CN2CCN(/N=C\C(Br)=C\c3ccccc3)CC2)cc1 | ? | ? | -24% | 45µM* | -16% | ?
O=S1(=O)CC(N2CCN(Cc3ccccc3F)CC2)CN1Cc1cn(Cc2ccc(C(F)(F)F)cc2)nn1 (stereo unspecified) | nt | nt | nt | nt | 40µM* | nt
CN(C)c1ccc(/C=N/NC(=O)c2sccc2-n2cccc2)cc1 | 17% | -24% | -5% | -17% | 0% | 28µM*
O=C(Nc1ccc(Nc2ccccc2)nc1)c1cc[n+]([O-])cc1 | nt | nt | nt | nt | 5% | nt
CCn1c(SCC(=O)c2cccs2)nnc1-c1ccco1 | 33% | -5% | 0% | -16% | -3% | 50µM*
O=C(c1ccco1)N1CCN(c2ncnc3c2[nH]c2ccccc23)CC1 | nt | 8% | -5% | nt | nt | -34%[59 µM]
COc1cccc([C@@H]2CN(C(=O)c3cnn(C)c3)C[C@H]2C(=O)O)c1 | nt | nt | nt | nt | 16% | nt
CCC/C=C/c1ccc(CN2C(C(C)C)C(=O)N(Cc3cn(CCC4OCCCO4)nn3)CCS2(=O)=O)cc1 (stereo unspecified) | nt | nt | nt | nt | -26% | nt
CCN(CC)c1ccc(NS(=O)(=O)c2ccc(-c3coc(C)n3)cc2)c(C)c1 | ? | 13µM* | nt | 25µM* | ? | 11µM*
Cc1ccc(-c2nn(-c3ccccc3)cc2C(=O)N2CCN(C3CCS(=O)(=O)C3)CC2)cc1 (stereo unspecified) | 30% | 7% | nt | -4% | 200% | 7.1µM*
COC(=O)c1sccc1NC(=O)CC1(C(=O)O)CCCC1 | nt | nt | nt | nt | -34% | nt
CSCC[C@H](NC(=O)Cc1c(C)c2cc3c4c(oc3cc2oc1=O)CCCC4)C(=O)O | 32% | -10% | -6% | -19% | -4% | 45µM*
COc1ccc(S(=O)(=O)Nc2ccc(S(=O)(=O)Nc3nccs3)cc2)cc1 | 11% | -3% | 24% | -7% | -4% | 50µM*
CC(=O)Nc1ccc(C(O)[C@H]2COCC(=O)N2Cc2ccccc2F)cc1 (stereo partly specified) | nt | nt | nt | nt | 75%[176 µM] | nt
Cn1cccc1/C=N/NC(N)=S | 21% | ? | 56µM* | -17% | -26% | ?
N#CC1(C#N)C2=C(CCCC2)NC(c2ccccc2)C1(C#N)C#N (stereo unspecified) | nt | 50µM* | -6% | nt | nt | 18µM*
CCC(C)NC(=O)C1=Cc2sc3c(c2CS1)CCCC3 (stereo unspecified) | nt | nt | nt | nt | 14µM* | nt
COc1ccc(NS(=O)(=O)c2cccc(C(=O)NNC(=O)NCCCl)c2)cc1 | 21% | -50% | 0% | -26% | 4% | 50µM*
O=C(Nc1nnc(S(=O)(=O)N2CCCCCC2)s1)c1ccccc1Br | 40% | 14µM*! | 21% | 13µM*! | 4% | 10µM*
COC[C@@H]1CN(C(=O)c2ccc(C)nc2)C[C@H]1c1nc(C2CC2)no1 | nt | nt | nt | nt | 28% | nt
CCc1c(C)nc2[nH]nc(NC(=O)C(F)(F)F)n2c1=O | -14% | ? | -3% | 89µM* | 15% | 16µM*
